Sampled rows, rich in hits. Any-hit rate of the full collection: about 21%.
CHX counter – Cycloheximide Counterscreen for Small Molecule Inhibitors of Shiga Toxin. cell reporter, cycloheximide protein synthesis inhibition counterscreen. max response, %. 300,000 compounds, 12% hits. AID 2314, 2010; in the data active means max response mostly above about 13%, no sharp cut-off; inactive means mostly below about 14%; further: read at 38.3 µM for the half of the compounds with a filed dose
Pf growth 48h – Primary qHTS for delayed death inhibitors of the malarial parasite plastid, 48 hour incubation; P. falciparum luciferase growth in erythrocytes, 48 h; Potency, µM (highest dose often 28.7 µM), hits mostly inhibitors; 310,000 compounds, 5.9% hits
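Parasite viability was followed by luminescence of a genomically integrated firefly luciferase. Cultures held 0.1% parasitemia at 2% hematocrit (final), incubated under 5% CO2 at 37 C.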
NS1 function inh – qHTS Assay for Inhibitors of Influenza NS1 Protein Function; Potency, µM (titrated, usually from 46.1 µM); 270,000 compounds, 0.4% hits; AID 2326, 2010; calls by dose curve; further: actives are rising curves; nearly all actives have a fitted effect of over 50% in size
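A cell-based growth assay was used: compounds that relieve NS1-induced slow growth of budding yeast raise OD600. Assay medium was yeast nitrogen base with ammonium sulphate and -URA supplement, pH 6.0, with 2% galactose.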
Pf growth 96h – Primary qHTS for delayed death inhibitors of the malarial parasite plastid, 96 hour incubation | AID 504834, 2011 | P. falciparum luciferase reporter growth, 96 h | 320,000 compounds, 6.9% hits | Potency, µM (titrated, usually from 28.7 µM), hits mostly inhibitors
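Cell-based qHTS: luciferase-tagged P. falciparum in erythrocytes (2% hematocrit, 0.05% parasitemia final) incubated with compounds for 96 hours, 37 C, 5% CO2; luciferase detection reagent then added and luminescence measured.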
Shiga toxin inh – A qHTS for Small Molecule Inhibitors of Shiga Toxin | 290,000 compounds, 9.2% hits | inhibition, % at 38.7 µM | Vero cells, Shiga toxin protein synthesis inhibition reporter; in the data active means inhibition mostly above about 28%, no sharp cut-off; inactive means mostly below about 43%
Hits are given with their value; [ ] = another dose, or the depositor's remark. Unless noted, the call rests on the fitted dose curve; in most records, active means well fitted inhibition curve with a large enough effect; inconclusive means small, poorly fitted or top-dose-only effect, or another doubt; inactive means no such curve, though single readings can be large or run the other way.

Results for COc1cc(C(=O)Nc2ccn(C)n2)ccc1OC(F)F ?
Pf growth 48h: inactive; Pf growth 96h: inactive

What do the screens show for `CN(/N=C/c1cc(Br)cc(Br)c1O)c1cccc(C(F)(F)F)n1`?
CHX counter: inactive; Pf growth 48h: 4.15µM; NS1 function inh: inactive; Pf growth 96h: inconclusive; Shiga toxin inh: inactive

What do the screens show for `Cc1ccc(C2C3=C(CCCC3=O)N=C3c4ccccc4C(=O)C32)cc1` (stereo unspecified)?
CHX counter: inactive; Pf growth 48h: inconclusive; NS1 function inh: inactive; Pf growth 96h: inconclusive; Shiga toxin inh: inactive

What do the screens show for `Cc1cc(C(=O)C(C)Sc2cccc[n+]2[O-])c(C)n1-c1ccc(Cl)cc1` (stereo unspecified)?
CHX counter: 10.1; Pf growth 48h: inactive; NS1 function inh: inactive; Pf growth 96h: 11.7µM; Shiga toxin inh: inactive

Results for Cc1cccc(-n2ncc3c(N4CCCC4)ncnc32)c1 ?
CHX counter: 32; Pf growth 48h: inactive; NS1 function inh: inactive; Shiga toxin inh: 86

How did COc1ccc(C(=C2C(=O)Nc3ccccc32)c2ccc(OC)cc2)cc1 do in these assays?
CHX counter: inactive; Shiga toxin inh: inactive

How did COc1cccc(/C=N/N2C(=O)NC3(CCCCC3)C2=O)c1O do in these assays?
CHX counter: 37; NS1 function inh: inactive; Pf growth 96h: inactive; Shiga toxin inh: inactive

What do the screens show for `CC(C)C[C@H](NC(=O)[C@H](CCCCN)NC(=O)CNC(=O)[C@H](CC(C)C)NC(=O)[C@@H](N)C(C)C)C(=O)N[C@@H](CO)C(=O)N[C@@H](CCC(N)=O)C(=O)N[C@@H](CCC(=O)O)C(=O)N[C@@H](CC(C)C)C(=O)N[C@@H](Cc1cnc[nH]1)C(=O)N[C@@H](CCCCN)C(=O)N[C@@H](CC(C)C)C(=O)N[C@@H](CCC(N)=O)C(=O)N[C@H](C(=O)N[C@@H](Cc1ccc(O)cc1)C(=O)N1CCC[C@H]1C(=O)N[C@@H](CCCNC(=N)N)C(=O)N[C@H](C(=O)N[C@@H](CC(N)=O)C(=O)N[C@H](C(=O)NCC(=O)N[C@@H](CO)C(=O)NCC(=O)N[C@H](C(=O)N1CCC[C@H]1C(N)=O)[C@@H](C)O)[C@@H](C)O)[C@@H](C)O)[C@@H](C)O`?
CHX counter: inactive; Shiga toxin inh: inactive

How did O=C(N/N=C\c1ccc(Sc2ccccn2)o1)c1cccc(Br)c1 do in these assays?
CHX counter: inactive; Pf growth 48h: inactive; NS1 function inh: inactive; Pf growth 96h: inactive; Shiga toxin inh: inactive

What do the screens show for `COc1ccccc1/C=N/NC(=O)c1cccc(OC(F)(F)C(F)F)c1`?
CHX counter: inactive; Pf growth 48h: inactive; NS1 function inh: inactive; Pf growth 96h: inactive; Shiga toxin inh: inactive

How did CC(CN1CCC(n2nccc2NC(=O)CCCc2ccccc2)CC1)c1ccccc1 (stereo unspecified) do in these assays?
CHX counter: inactive; Pf growth 48h: 15µM; NS1 function inh: inactive; Pf growth 96h: 12µM; Shiga toxin inh: inactive

What do the screens show for `O=c1c(N2CCOCC2)c(N2CCOCC2)c1=O`?
CHX counter: inactive; Pf growth 48h: inactive; NS1 function inh: inactive; Pf growth 96h: inactive; Shiga toxin inh: inactive

What do the screens show for `CC(C)n1nnnc1SCC(=O)NCc1ccc2c(c1)OCO2`?
CHX counter: inactive; Pf growth 48h: inactive; NS1 function inh: inactive; Pf growth 96h: inconclusive; Shiga toxin inh: inactive

How did O=C1CN(C(=O)COc2ccc(Br)cc2Br)c2ccccc2N1 do in these assays?
CHX counter: inactive; Pf growth 48h: inactive; Pf growth 96h: inconclusive; Shiga toxin inh: inactive

Results for CCn1cc(/C=C/C(=O)NCc2c(C)nn(C)c2C)cn1 ?
CHX counter: inactive; Pf growth 48h: inactive; NS1 function inh: inactive; Pf growth 96h: inactive; Shiga toxin inh: inactive

Results for Nc1c(SCCC(=O)O)ccc2c1C(=O)c1ccccc1C2=O ?
CHX counter: 21; Pf growth 48h: inactive; NS1 function inh: inactive; Pf growth 96h: inactive; Shiga toxin inh: inactive

How did O=S(=O)(c1ccc(Br)cc1)c1nc(-c2ccco2)oc1NCCCn1ccnc1 do in these assays?
Pf growth 48h: 8.28µM; Pf growth 96h: inconclusive

What do the screens show for `COc1nc(SCC(=O)Nc2ccccc2Cl)nc(N(C)C)n1`?
CHX counter: 18.3; Pf growth 48h: inactive; NS1 function inh: inactive; Pf growth 96h: inactive; Shiga toxin inh: inactive

How did CS(=O)(=O)N(CC(=O)NCC1CCCO1)c1cc(Cl)cc(Cl)c1 (stereo unspecified) do in these assays?
CHX counter: inactive; Pf growth 48h: inactive; NS1 function inh: inactive; Pf growth 96h: inactive; Shiga toxin inh: inactive

What do the screens show for `CCOc1ccc(/C=C/C(O)=C2/C(=O)N(C)C3(C)CC2c2ccccc2O3)cc1OC` (stereo unspecified)?
CHX counter: inactive; Pf growth 48h: 6.6µM; Pf growth 96h: inactive; Shiga toxin inh: inactive

Results for COC(=O)c1cccc(C23CC4(C2)[C@H](CN(Cc2ccc(-c5ccccc5)cc2)[C@@H]4c2ccccc2)C3c2ccc(Cl)nc2)c1 (stereo partly specified) ?
CHX counter: inactive; Pf growth 48h: inconclusive; NS1 function inh: inactive; Pf growth 96h: inconclusive; Shiga toxin inh: inactive

How did CN(C)C(=O)COC(=O)c1ccccc1Nc1ccc(SC(F)F)cc1 do in these assays?
CHX counter: 32; Pf growth 48h: inactive; NS1 function inh: inactive; Pf growth 96h: inactive; Shiga toxin inh: inactive

Results for O=C(CCCC(=O)c1ccccc1)Nc1ccc(O)cc1 ?
CHX counter: inactive; Pf growth 48h: inactive; NS1 function inh: inactive; Pf growth 96h: 10µM; Shiga toxin inh: inactive

How did Cn1cccc1/C=C1\SC(=Nc2ccccc2)NC1=O do in these assays?
CHX counter: 44.3; Pf growth 48h: inactive; NS1 function inh: inactive; Pf growth 96h: 7.38µM; Shiga toxin inh: 85.4

How did CN1CCN(C(=O)c2ccccc2NC(=O)c2sc3ccccc3c2Cl)CC1 do in these assays?
CHX counter: inactive; Pf growth 48h: inactive; NS1 function inh: inactive; Pf growth 96h: inactive; Shiga toxin inh: inactive

Results for CC(C)c1c(C(=O)Nc2ccccc2)c(-c2ccccc2)c(-c2ccc(F)cc2)n1CC[C@@H](O)C[C@@H](O)CC(=O)O ?
CHX counter: inactive; Shiga toxin inh: inactive

How did c1cnc(N2CCN(c3cnccn3)CC2)nc1 do in these assays?
CHX counter: inactive; Pf growth 48h: inactive; Pf growth 96h: inconclusive; Shiga toxin inh: inactive

Results for CC1=NN(C(N)=S)C(=O)C1N=Nc1c(Cl)cc([N+](=O)[O-])cc1Cl (stereo unspecified) ?
CHX counter: 18; Pf growth 48h: inconclusive; NS1 function inh: inactive; Pf growth 96h: inactive; Shiga toxin inh: 27

What do the screens show for `Cc1ccc(C2=NN(C(=S)Nc3ccccc3)C(c3ccco3)C2)cc1` (stereo unspecified)?
CHX counter: 39; Pf growth 48h: inactive; NS1 function inh: inconclusive; Pf growth 96h: 9.3µM; Shiga toxin inh: 71

How did C/C=C/c1ccc(OCCCCn2cncn2)c(OC)c1 do in these assays?
CHX counter: 34; Pf growth 48h: inactive; NS1 function inh: inactive; Shiga toxin inh: 54

How did CC(C)(C)c1ccc(C(=O)Nc2cccc(S(=O)(=O)NC3=NCCC3)c2)cc1 do in these assays?
Pf growth 48h: inactive; Pf growth 96h: inactive

What do the screens show for `Cc1ccoc1C(=O)Nc1cccc2ccccc12`?
CHX counter: 31; Pf growth 48h: inactive; NS1 function inh: inactive; Pf growth 96h: inactive; Shiga toxin inh: inactive

How did O=C(NCCc1c[nH]c2ccccc12)/C(=C/c1ccco1)NC(=O)c1ccco1 do in these assays?
CHX counter: inactive; Pf growth 48h: inactive; NS1 function inh: inactive; Pf growth 96h: 0.294µM; Shiga toxin inh: inactive

Bioassay records as filed in PubChem BioAssay.
